Data reported in the supplement of paper PMC11732987, “Enantioselective OTUD7B fragment discovery through chemoproteomics screening and high-throughput optimisation” (Communications Chemistry, 2025).

Assays:
Assay in all cases: log2 ratio of Biotin-Ahx-Ub-VS probe labelling (fragment/DMSO); higher = less target engagement (more negative = stronger competition), active = hit call of the paper (q ≤ 0.05, log2 ratio ≤ -1)
Conditions in all cases: compound concentration: 200 uM; treatment time: 3 h
[1] = target: T1, ALG13 (UniProt Q9NP73)
T1 sequence (whole entry): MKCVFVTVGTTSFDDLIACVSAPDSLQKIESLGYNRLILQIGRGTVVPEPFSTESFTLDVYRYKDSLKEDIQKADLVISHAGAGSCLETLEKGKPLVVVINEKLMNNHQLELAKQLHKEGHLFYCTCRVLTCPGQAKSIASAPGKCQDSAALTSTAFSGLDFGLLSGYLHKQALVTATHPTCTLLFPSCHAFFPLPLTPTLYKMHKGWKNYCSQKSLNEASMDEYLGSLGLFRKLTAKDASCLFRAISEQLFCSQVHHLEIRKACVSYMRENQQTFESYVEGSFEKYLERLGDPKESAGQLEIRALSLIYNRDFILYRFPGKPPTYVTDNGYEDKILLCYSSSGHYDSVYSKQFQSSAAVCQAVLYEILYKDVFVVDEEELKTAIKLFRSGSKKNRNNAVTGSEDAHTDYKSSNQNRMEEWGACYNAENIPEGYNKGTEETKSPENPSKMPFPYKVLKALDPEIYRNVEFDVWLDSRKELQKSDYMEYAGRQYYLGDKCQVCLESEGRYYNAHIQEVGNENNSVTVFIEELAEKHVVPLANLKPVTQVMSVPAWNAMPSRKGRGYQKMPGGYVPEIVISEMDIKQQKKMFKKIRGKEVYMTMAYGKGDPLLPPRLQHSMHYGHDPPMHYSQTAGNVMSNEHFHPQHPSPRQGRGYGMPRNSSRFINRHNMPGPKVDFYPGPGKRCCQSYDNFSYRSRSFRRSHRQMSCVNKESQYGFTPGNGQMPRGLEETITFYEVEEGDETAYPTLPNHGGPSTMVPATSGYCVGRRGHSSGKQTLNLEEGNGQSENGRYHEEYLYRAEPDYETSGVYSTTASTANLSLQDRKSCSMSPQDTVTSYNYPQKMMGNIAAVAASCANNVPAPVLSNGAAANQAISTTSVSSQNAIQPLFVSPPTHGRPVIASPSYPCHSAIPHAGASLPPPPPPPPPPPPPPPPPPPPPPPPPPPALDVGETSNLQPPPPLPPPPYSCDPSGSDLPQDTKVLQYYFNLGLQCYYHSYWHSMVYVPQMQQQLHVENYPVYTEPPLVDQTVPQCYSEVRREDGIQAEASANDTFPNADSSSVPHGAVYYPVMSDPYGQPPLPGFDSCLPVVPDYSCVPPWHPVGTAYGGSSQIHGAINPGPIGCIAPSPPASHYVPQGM
Procedure, shortened: (§1)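 Average log2 ratios of fragment over vehicle were obtained by unpaired t-test from global-median-normalised Spectronaut label-free quantities. Proteins with ≥2 unique peptides were included. HEK293T lysate (495 µg per sample) was treated in triplicate with fragment at 200 µM or vehicle for 3 h, then with Biotin-Ahx-Ub-VS at 0.5 µM final for 1 h, and labelled DUBs were NeutrAvidin-enriched and run by diaPASEF LC-MS/MS.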

[2] = target: ATXN3 (UniProt P54252)
ATXN3, sequence (P54252 whole entry): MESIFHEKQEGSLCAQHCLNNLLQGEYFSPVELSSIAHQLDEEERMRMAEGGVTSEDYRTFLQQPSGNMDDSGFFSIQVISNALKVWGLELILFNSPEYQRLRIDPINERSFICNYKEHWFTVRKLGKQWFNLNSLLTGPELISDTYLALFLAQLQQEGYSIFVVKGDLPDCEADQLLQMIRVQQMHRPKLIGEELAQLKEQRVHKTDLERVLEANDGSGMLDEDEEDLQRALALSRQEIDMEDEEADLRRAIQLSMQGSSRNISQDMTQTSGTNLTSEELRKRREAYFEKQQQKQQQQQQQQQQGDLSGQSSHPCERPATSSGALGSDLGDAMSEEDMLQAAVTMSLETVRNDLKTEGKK
Procedure, shortened: as §1

[3] = target: T2, BAP1 (UniProt Q92560)
T2 sequence (whole entry): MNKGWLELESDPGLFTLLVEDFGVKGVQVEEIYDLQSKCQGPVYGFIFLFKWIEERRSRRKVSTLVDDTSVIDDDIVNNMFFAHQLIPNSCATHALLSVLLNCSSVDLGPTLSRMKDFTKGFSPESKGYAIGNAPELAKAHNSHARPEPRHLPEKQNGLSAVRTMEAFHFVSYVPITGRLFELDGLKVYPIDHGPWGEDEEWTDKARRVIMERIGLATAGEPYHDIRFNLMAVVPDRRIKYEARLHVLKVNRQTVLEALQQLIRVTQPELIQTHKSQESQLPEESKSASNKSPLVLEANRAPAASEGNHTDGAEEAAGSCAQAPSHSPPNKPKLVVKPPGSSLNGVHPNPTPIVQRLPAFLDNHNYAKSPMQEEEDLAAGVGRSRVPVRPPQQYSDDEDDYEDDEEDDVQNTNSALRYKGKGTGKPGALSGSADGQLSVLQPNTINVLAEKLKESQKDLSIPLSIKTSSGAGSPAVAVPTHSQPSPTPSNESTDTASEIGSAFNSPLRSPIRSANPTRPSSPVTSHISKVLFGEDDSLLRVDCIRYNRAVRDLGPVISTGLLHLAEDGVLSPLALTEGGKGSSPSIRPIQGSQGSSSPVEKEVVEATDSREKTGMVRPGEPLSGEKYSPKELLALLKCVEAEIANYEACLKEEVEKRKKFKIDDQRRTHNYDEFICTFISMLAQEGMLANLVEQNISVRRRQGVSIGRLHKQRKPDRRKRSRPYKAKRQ
Procedure, shortened: as §1

[4] = target: EIF3F (UniProt O00303)
EIF3F, sequence (O00303 whole entry): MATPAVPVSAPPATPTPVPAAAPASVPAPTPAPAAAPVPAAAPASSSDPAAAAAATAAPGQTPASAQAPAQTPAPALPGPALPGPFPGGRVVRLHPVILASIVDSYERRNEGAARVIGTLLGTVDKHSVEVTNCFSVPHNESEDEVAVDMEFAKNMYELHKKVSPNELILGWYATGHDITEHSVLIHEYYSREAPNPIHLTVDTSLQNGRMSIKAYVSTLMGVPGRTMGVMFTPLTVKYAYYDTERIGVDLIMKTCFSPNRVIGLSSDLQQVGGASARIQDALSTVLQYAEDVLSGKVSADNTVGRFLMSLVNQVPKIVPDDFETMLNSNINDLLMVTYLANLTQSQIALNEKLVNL
Procedure, shortened: as §1

[5] = target: EIF3H (UniProt O15372)
EIF3H, sequence (O15372 whole entry): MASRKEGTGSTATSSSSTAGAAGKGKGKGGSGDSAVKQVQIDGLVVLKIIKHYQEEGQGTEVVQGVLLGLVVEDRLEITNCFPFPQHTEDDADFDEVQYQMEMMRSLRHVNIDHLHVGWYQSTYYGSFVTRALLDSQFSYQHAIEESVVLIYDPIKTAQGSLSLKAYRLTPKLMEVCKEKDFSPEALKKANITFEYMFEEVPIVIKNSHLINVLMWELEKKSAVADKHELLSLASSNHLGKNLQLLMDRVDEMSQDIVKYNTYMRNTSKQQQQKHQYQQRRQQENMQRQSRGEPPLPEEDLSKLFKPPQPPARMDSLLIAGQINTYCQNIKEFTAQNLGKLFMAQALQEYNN
Procedure, shortened: as §1

[6] = target: T3, FAM105A (UniProt Q9NUU6)
T3 sequence (whole entry): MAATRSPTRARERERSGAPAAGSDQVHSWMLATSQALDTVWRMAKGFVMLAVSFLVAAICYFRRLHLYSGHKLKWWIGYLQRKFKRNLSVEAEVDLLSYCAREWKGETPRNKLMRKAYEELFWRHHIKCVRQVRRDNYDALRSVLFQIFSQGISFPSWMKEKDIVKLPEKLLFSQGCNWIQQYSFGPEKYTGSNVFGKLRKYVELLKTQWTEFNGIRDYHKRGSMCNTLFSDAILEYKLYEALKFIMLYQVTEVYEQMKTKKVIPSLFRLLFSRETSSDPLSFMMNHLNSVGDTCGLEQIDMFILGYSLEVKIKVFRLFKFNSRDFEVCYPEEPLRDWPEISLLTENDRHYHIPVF
Procedure, shortened: as §1

[7] = target: OTUB1 (UniProt Q96FW1)
OTUB1, sequence (Q96FW1 whole entry): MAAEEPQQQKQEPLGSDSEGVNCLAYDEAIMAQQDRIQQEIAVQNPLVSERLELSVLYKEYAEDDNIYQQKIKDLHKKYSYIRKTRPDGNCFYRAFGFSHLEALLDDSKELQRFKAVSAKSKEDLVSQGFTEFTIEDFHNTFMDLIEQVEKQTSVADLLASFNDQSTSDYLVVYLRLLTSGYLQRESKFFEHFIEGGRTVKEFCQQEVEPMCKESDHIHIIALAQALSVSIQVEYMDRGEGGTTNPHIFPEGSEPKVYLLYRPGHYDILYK
Procedure, shortened: as §1

[8] = target: T4, OTUD4 (UniProt Q01804)
T4 sequence (whole entry): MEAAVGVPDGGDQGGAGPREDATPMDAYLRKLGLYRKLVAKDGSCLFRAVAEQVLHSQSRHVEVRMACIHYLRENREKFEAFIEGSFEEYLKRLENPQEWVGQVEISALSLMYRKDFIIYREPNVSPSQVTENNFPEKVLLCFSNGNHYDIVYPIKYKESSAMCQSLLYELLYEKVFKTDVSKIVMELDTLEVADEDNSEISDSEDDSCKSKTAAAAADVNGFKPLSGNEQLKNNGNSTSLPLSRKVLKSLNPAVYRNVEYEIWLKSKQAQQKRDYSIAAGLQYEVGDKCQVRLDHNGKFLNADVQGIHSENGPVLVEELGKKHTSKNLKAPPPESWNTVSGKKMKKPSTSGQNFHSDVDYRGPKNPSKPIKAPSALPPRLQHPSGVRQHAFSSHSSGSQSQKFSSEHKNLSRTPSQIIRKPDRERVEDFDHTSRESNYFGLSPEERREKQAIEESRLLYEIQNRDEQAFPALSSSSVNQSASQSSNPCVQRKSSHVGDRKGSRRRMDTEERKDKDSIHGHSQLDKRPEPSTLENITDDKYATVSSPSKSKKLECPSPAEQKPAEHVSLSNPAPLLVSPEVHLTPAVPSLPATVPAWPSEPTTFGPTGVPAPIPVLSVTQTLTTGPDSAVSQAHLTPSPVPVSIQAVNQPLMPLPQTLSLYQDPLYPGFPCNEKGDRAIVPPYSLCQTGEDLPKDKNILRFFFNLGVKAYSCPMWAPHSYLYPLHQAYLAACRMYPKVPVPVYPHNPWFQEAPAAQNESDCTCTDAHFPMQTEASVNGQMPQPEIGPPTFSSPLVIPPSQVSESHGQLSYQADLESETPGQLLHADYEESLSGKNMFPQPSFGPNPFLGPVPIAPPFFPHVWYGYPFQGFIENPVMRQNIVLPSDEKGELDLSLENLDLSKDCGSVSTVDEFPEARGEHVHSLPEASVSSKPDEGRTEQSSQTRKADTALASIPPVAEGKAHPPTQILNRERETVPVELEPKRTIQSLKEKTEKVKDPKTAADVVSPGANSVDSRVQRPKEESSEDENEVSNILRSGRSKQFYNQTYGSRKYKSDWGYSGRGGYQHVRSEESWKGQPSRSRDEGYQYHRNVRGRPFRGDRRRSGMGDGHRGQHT
Procedure, shortened: as §1

[9] = target: T5, OTUD5 (UniProt Q96G74)
T5 sequence (whole entry): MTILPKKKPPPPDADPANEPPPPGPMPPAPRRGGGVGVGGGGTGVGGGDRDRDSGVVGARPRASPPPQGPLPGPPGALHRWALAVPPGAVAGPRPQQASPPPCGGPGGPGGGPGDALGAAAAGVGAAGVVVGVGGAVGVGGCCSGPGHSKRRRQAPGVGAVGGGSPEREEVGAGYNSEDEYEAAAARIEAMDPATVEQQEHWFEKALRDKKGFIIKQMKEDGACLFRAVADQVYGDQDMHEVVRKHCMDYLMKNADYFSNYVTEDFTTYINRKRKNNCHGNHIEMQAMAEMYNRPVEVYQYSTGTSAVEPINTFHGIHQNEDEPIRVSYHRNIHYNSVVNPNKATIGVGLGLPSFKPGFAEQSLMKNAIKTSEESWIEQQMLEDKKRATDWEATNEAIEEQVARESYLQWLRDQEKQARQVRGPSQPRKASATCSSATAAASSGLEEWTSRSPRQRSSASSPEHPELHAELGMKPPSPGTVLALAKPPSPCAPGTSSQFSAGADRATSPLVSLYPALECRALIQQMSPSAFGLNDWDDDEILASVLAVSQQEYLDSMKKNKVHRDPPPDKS
Procedure, shortened: as §1

Measured: log2 ratio of Biotin-Ahx-Ub-VS probe labelling

O=C(CCl)N1CCOC2(CCC2)CC1
inactive: [1] -0.588 | [2] -0.29 | [3] -0.305 | [4] -0.12 | [5] 0.0846 | [6] -0.0165 | [7] -0.14 | [8] -0.374 | [9] -0.595
